# Data: ChEMBL document CHEMBL4513216, “Probing the Open Global Health Chemical Diversity Library for Multistage-Active Starting Points for Next-Generation Antimalarials” (ACS Infect Dis, 2020)
# Screen size: about 69,000 compounds; about 8,600 (12%) showed an effect of 50% or more. The list comes from a sample in which strong results are over-represented; it also holds similar structures and randomly drawn compounds.
# System: Plasmodium berghei
# Assay: Screen against P. berghei liver stage (PbLuc), transformed with Luciferase, at 10uM
# Type: functional, HepG2
# Details: tested at 10 uM
row,SMILES,INHIBITION [%]
1,O=C1CC[C@H]2[C@H](CCN2c2ncccn2)N1c1ccccc1,55.4
2,O=C(NCc1cccnc1)c1nc2c(s1)CCCN2c1ncccn1,26.3
3,COCCCN(Cc1cnc(-c2ccccn2)nc1)C1CCN(C)CC1,23.9
4,Cn1c(C2CC2)nc2c1CCN(CC(=O)Nc1nccs1)C2,11.9
5,CS(=O)(=O)N1CC[C@H]2OCC[C@@]2(C(=O)NCc2ccccn2)C1,39.4
6,CC(O)(CCc1ccccc1)CNC(=O)c1ccc(F)cc1 (stereo not given),26.8
7,Cc1ccnc(CC(C)N(C)Cc2ccc3c(c2)OCCO3)c1 (stereo not given),8.11
8,COCc1nc(C2CC2)nn1-c1cc(Cl)ccc1OC,51.1
9,NCc1cnn(-c2ccccc2C(=O)N2CCCC(C(N)=O)C2)c1 (stereo not given),9.05
10,CS(=O)(=O)c1ccc(NC(=O)NC2(c3ccccc3)CCC2)cc1,36.7
11,CC(C)c1cc(NC(=O)Cn2cnc3ccccc3c2=O)[nH]n1,-27.4
12,OC1COCCN(Cc2cc(-c3ccccc3OC(F)(F)F)no2)C1 (stereo not given),-26.1
13,O=C(c1ccccc1F)N1CCCn2c(CN3CCCCC3)nnc2C1,18.3
14,Cc1cc(C(F)(F)F)nn1CCNC(=O)C(C)n1ccnc1C(C)C (stereo not given),85.5
15,COc1c(C)cnc(CN2CCCCC2Cn2nc(C)nc2C)c1C (stereo not given),6.14
16,COc1ccc2[nH]c(=O)c(CN(C)C(C)c3ccccn3)cc2c1 (stereo not given),-3.55
17,COc1ccccc1CN(C)c1nc2c(cnn2C)c(=O)[nH]1,27.9
18,O=C(Nc1ccc(-c2ccccc2)cc1)N1C[C@@H]2CNC[C@]2(C(=O)O)C1,41.5
19,CS(=O)(=O)N1CCN(c2ccc3ccc(C(=O)NC4CC4)cn23)CC1,22.3
20,Cc1cc(N2CCC(NC(C)Cc3ccsc3)CC2)nc(C)n1 (stereo not given),27.9
21,CCS(=O)(=O)N1CCC2(CCN(Cc3cccc(OC)c3)CC2)CC1,34.6
22,CC(c1cccnc1)N1CCN(CCCC#N)CC1 (stereo not given),41.4
23,NC(=O)Cn1c(CO)cnc1SCc1ccccc1Cl,-4.01
24,COc1cccc(-c2ncc3c(n2)N(C)CCN(CCN(C)C)C3=O)c1,57.5
25,COCCN(Cc1ccccc1)C(=O)c1cnn(C)c1C,81.5
26,Cc1nc(C2CCCN2CC(=O)NCCOc2cccc(F)c2)no1 (stereo not given),2.8815
27,NC(=O)C1CN(c2ccc3cc(Br)ccc3n2)CCO1 (stereo not given),37.1
28,Cc1occc1C(=O)N1C[C@H](Oc2ccccn2)[C@H]2OCCC[C@H]21,34.9
29,COCCNC(=O)c1cc(COc2cncc(Cl)c2)on1,25.8
30,O=C(Cc1ccc(F)cc1)NCCNCC1CNc2ccnn2C1 (stereo not given),19.7
